Experimental data reported in PubChem BioAssay (NCATS).
Records with an inconclusive call do not appear. A call without a number means that no potency is given here. The source made the active and inactive calls. Unless noted, the call rests on the fitted dose curve; in most records, active means well fitted curve in the direction sought with a large enough effect; inconclusive means small, poorly fitted or top-dose-only effect, or another doubt; inactive means no such curve, though single readings can be large; an effect the other way counts as inactive or inconclusive.

Experiments:
[1] = AP1 Signaling Pathway (AID 357; active means well fitted curve in either direction with a large enough effect, not every such curve was filed as active); details: ME-180 AP-1-bla reporter, EGF-induced, beta-lactamase ratio, 5 h; at 38 µM (top of the series)
How it was run: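 ME-180 cells with beta-lactamase reporter under AP-1 response element, stimulated with EC50 EGF; compounds tested in titration series, 5 h at 37 °C. CCF4 substrate added 2.5 h at room temperature; 460/530 nm emission ratio gave %activity and AC50.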

[2] = biological target: Cytochrome P450 1A2 (Homo sapiens) (UniProt P05177); assay: p450-cyp1a2 (AID 410; calls by dose curve)
Sequence of Cytochrome P450 1A2 (Homo sapiens) (P05177 whole entry, looked up): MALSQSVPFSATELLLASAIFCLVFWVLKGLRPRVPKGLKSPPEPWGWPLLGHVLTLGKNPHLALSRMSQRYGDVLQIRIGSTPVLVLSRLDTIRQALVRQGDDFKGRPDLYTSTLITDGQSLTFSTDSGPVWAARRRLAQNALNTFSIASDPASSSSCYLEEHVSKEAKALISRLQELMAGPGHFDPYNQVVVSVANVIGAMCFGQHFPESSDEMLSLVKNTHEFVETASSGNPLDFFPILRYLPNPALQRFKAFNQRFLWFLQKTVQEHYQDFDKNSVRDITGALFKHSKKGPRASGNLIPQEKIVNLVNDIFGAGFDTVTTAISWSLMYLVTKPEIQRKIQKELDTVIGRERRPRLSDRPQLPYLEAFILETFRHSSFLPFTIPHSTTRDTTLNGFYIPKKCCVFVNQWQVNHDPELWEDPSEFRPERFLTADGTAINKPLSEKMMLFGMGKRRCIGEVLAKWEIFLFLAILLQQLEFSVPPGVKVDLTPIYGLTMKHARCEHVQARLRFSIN
How it was run: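 Human CYP1A2 (20nM) demethylated Luciferin-ME at its Km (100uM) in 100mM KPO4. After 10 min compound preincubation, NADPH regeneration ran the reaction 60 min at room temperature. Luciferin was read by luminescence, normalized to 57 uM furafylline.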

[3] = NFAT Signaling Pathway (AID 444; active means well fitted curve in either direction with a large enough effect, not every such curve was filed as active;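 further: carbachol stimulus at about its EC50 of 1 µM final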); details: Jurkat NFAT-bla M1, carbachol, beta-lactamase ratio, 5 h; at 38 µM (top of the series)
How it was run: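 Jurkat cells carrying an NFAT-driven β-lactamase reporter and co-transfected muscarinic M1 receptor were treated with compound plus carbachol (1 uM final, an EC50 level) for 5 h at 37 °C. CCF4 loading followed for 1 h at RT; 460/530 nm ratio gave %activity.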

[4] = Stat Signaling Pathway (AID 446; active means well fitted curve in either direction with a large enough effect, not every such curve was filed as active;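 further: ME-180 cervical cancer cells given 40 pM IL-6 alongside compound; SIE-controlled beta-lactamase reporter measured as 460/530 nm FRET emission ratio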); details: ME-180 SIE beta-lactamase reporter, IL-6 stimulated, 5 h; at 38 µM (top of the series)
How it was run: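 ME-180 cells carrying a SIE-driven beta-lactamase reporter are stimulated with 40 pM IL-6 for 5 h at 37C in the presence of compound. The 460/530 nm FRET substrate ratio is read after 2.5 h at RT. Data are normalised to 300 pM IL-6 and to 125 nM JAK inhibitor controls.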

[5] = biological target: Glucocorticoid receptor (Homo sapiens) (UniProt P04150); assay: GR-GFP Redistribution (AID 450;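 active means compounds whose dose series gives a full or clear partial fitted curve of increased nuclear translocation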; further: potency means the concentration at half of the fitted maximal effect); details: U2OS GR-GFP nuclear translocation, laser cytometry, 2 h
Sequence of Glucocorticoid receptor (Homo sapiens) (P04150 whole entry, looked up, the tested form may be a part): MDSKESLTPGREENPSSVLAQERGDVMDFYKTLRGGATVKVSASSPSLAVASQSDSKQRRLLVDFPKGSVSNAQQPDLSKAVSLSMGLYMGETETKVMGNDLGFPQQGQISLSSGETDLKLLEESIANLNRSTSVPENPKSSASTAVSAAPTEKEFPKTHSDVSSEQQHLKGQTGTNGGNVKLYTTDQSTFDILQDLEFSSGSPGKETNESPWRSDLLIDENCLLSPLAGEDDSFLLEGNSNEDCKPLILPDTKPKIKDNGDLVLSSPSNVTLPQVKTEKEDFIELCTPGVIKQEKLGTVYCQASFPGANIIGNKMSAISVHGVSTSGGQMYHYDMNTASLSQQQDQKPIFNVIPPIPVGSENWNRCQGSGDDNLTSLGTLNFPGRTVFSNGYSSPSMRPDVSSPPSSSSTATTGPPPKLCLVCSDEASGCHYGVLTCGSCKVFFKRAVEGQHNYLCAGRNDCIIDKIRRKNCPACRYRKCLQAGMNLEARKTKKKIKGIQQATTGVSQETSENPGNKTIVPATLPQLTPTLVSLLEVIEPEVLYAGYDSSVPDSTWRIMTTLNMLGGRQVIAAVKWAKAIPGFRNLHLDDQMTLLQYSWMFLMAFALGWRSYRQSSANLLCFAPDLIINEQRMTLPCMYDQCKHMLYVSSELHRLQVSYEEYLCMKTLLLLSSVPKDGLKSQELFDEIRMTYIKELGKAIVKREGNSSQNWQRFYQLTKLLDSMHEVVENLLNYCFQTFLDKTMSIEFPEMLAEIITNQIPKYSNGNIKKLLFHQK

[6] = biological target: Glucocorticoid receptor (Homo sapiens) (UniProt P04150); assay: GR-EFC Redistribution (AID 451; calls by dose curve; further: potency means the concentration at half of the fitted maximal effect); details: CHO-K1 GR-EFC translocation, beta-gal luminescence, 2 h
How it was run: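 CHO-K1 cells stably expressing nuclear-localized β-gal enzyme acceptor and GR fused C-terminally to the enzyme donor fragment; ligand-driven nuclear translocation restores β-gal by complementation. Compounds titrated up to 46 uM final, 2 h at 37 °C; luminescence read.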

[7] = biological target: Mitogen-activated protein kinase 10 (Mus musculus) (UniProt Q61831); assay: JNK3 AlphaScreen Assay (AID 530; active means well fitted curve in either direction with a large enough effect, not every such curve was filed as active;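 further: kinase came from lysate of stimulated human HepG2 cells; signal reports phosphorylation of biotinylated GST-cJun 1-79 at Ser73 with 10 µM ATP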)
How it was run: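 JNK3 came from HepG2 lysates pre-activated with IL-1beta and TNF-alpha and phosphorylated biotinylated GST-cJun (1-79) at 10 uM ATP, pH 7.6, room temperature. Compounds were titrated. AlphaScreen signal used anti-phospho-cJun (Ser73) antibody.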

[8] = biological target: 3',5'-cyclic-AMP phosphodiesterase 4B (Homo sapiens) (UniProt Q07343); assay: qHTS Assay for Inhibitors of PDE-IV (AID 607; active means well fitted activation curve with a large enough effect in the main read-out, with a control signal flat, not every such curve was filed as active)
Sequence of 3',5'-cyclic-AMP phosphodiesterase 4B (Homo sapiens) (Q07343 whole entry, looked up): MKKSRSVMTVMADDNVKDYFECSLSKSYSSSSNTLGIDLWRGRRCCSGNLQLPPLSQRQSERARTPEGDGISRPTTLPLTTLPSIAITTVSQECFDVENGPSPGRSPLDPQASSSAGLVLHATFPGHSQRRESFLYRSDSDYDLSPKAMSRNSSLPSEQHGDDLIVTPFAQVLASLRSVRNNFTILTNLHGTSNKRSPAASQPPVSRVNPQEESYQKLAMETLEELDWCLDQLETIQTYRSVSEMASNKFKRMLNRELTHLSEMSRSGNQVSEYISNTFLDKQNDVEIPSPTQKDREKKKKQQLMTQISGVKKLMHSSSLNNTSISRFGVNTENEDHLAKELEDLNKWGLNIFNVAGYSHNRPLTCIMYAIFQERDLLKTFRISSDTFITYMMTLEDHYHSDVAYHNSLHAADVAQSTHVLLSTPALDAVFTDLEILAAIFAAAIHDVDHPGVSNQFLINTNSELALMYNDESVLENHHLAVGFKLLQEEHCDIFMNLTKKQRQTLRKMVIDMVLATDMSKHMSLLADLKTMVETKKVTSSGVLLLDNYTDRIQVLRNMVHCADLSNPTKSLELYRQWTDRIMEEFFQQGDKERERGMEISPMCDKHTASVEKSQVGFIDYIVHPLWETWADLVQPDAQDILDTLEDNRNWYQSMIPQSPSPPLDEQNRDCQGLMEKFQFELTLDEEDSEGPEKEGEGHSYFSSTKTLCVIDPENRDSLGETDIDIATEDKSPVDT
How it was run: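 HEK293 ACTOne cells with CNG channel (1000/well), endogenous PDE4; membrane potential dye, compounds up to 22.9 uM final. Fluorescence Ex 535/Em 590; RO 20-1724 (100 uM final) as reference.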

[9] = biological target: Guanine nucleotide-binding protein G(i) subunit alpha-1 (Homo sapiens) (UniProt P63096); assay: qHTS Assay for Inhibitors of RGS12 GoLoco Motif Activity (Green Fluorophore) (AID 879);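 further: negative values mean loss of peptide binding seen as reduced polarization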
Sequence of Guanine nucleotide-binding protein G(i) subunit alpha-1 (Homo sapiens) (P63096 whole entry, looked up): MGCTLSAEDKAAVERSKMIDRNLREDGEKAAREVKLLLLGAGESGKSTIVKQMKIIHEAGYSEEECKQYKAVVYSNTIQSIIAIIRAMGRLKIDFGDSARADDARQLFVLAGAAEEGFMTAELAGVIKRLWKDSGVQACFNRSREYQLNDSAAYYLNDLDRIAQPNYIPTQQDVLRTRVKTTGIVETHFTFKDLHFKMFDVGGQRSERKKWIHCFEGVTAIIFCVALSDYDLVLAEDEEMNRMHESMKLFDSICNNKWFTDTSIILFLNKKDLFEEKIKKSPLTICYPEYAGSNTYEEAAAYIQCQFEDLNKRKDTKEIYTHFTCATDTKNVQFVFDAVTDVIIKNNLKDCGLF
How it was run: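 Fluorescence polarization assay: 50 nM Gαi1 with 10 nM FITC-labeled RGS12 GoLoco peptide in 10 mM Tris pH 7.5, 150 mM NaCl, 0.1 mM GDP, 0.05% NP40, 10 min at room temperature with compound.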

[10] = biological target: Pyruvate kinase (Leishmania mexicana) (UniProt Q27686); assay: qHTS Validation Assay for Inhibitors of Leishmania Mexicana Pyruvate Kinase (AID 945)
Sequence of Pyruvate kinase (Leishmania mexicana) (Q27686 2-499 E452W): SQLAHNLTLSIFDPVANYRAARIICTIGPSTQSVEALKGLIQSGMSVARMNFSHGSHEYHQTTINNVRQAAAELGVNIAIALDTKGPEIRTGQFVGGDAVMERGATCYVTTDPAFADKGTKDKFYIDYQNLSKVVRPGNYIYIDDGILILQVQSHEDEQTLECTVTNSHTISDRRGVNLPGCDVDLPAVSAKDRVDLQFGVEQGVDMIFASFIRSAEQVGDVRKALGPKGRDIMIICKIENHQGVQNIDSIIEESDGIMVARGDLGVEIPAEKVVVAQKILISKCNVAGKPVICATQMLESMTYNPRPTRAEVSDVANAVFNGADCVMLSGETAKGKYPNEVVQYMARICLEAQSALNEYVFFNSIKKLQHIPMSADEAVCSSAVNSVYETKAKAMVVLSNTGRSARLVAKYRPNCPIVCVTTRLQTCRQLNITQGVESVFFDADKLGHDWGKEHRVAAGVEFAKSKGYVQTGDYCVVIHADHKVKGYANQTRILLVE
How it was run: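 Mutant LmPYK (E451W), 0.2 nM, plus 0.5 mM PEP and 0.1 mM ADP in 50 mM imidazole pH 7.2 containing 0.01% Tween 20 and 0.05% BSA. Incubated 1 h at room temperature; luminescence via PKLight, normalized to DMSO.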

[11] = biological target: Pyruvate kinase PKM (Homo sapiens) (UniProt P14618); assay: qHTS Assay for Activators of Human Muscle Pyruvate Kinase (AID 954; active means well fitted curve in the direction sought with a large enough effect, not every such curve was filed as active)
Sequence of Pyruvate kinase PKM (Homo sapiens) (P14618 whole entry, looked up): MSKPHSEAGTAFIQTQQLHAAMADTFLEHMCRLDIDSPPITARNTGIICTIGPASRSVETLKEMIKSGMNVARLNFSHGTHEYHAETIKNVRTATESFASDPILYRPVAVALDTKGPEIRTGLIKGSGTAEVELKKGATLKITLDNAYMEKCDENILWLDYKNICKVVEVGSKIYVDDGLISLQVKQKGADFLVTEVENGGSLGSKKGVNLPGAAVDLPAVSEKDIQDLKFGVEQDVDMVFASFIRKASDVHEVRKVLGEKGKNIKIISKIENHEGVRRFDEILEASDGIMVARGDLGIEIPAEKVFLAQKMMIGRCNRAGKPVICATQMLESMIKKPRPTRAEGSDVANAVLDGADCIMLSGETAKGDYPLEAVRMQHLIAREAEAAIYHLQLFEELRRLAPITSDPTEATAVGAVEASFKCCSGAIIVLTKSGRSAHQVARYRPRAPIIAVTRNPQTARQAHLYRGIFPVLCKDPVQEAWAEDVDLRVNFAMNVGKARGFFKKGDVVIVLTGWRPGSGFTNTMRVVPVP
How it was run: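 Purified human PKM2 (0.1 nM) with 0.5 mM PEP (Km) and 0.1 mM ADP in 50 mM imidazole pH 7.2, KCl, MgCl2, 1 h at room temperature; ATP formed read by coupled luciferase luminescence. Normalized to no-enzyme/110 uM thiadiazolimine inhibition; 0.3 nM enzyme column for activation.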

[12] = biological target: Alpha-galactosidase A (Homo sapiens) (UniProt P06280); assay: Counterscreen for Glucocerebrosidase Inhibitors: qHTS Assay for Human alpha-Galactosidase at pH 4.5 (AID 992)
Sequence of Alpha-galactosidase A (Homo sapiens) (P06280 whole entry, looked up): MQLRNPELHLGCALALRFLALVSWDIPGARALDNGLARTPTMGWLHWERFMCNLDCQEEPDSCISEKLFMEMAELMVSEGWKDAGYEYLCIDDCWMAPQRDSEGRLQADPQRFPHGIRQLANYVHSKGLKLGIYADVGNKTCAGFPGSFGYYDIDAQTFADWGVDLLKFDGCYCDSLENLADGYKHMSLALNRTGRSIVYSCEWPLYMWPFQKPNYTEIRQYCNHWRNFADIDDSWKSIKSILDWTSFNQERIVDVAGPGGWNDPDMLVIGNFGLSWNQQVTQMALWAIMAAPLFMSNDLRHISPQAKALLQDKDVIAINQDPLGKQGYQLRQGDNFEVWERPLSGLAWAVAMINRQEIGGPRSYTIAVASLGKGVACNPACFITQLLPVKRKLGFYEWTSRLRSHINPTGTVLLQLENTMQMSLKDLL
How it was run: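 Human enzyme (2 nM) with 80 uM 4-methylumbelliferyl alpha-D-galactopyranoside in 50 mM citric acid, 0.005% Tween-20, pH 4.5, 20 min at room temperature. Compounds 0.7 nM–77 uM; fluorescence Ex 365/Em 440 after pH 10 stop; AC50 from Hill fits.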

[13] = biological target: alpha-glucosidase (Oryza sativa, rice) (UniProt Q653V4); assay: Counterscreen for Glucocerebrosidase Inhibitors: qHTS Assay for Rice alpha-Glucosidase at pH 5.0 (AID 997)
How it was run: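 Rice alpha-glucosidase (4 nM final) with 400 uM 4-methylumbelliferyl-alpha-D-glucopyranoside in citrate buffer pH 5.0, 20 min at room temperature, stopped at pH 10; fluorescence 365/440 nm, compounds 0.7 nM–77 uM, AC50 from Hill fits.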

[14] = Validation of Assay for Modulators of Lamin A Splicing (AID 1459; active means well fitted curve in the direction sought with a large enough effect in the signal ratio; the % refers to the signal ratio;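 further: cells exposed to compound for two days before reading; ratio rise marks activators and ratio drop marks inhibitors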)
How it was run: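 S3 HeLa cells stably expressing a lamin A-EGFP splicing minigene and DsRed2 were seeded at 600 cells/well in Opti-MEM with 2% FBS, pin-dosed, and incubated 48 hrs at 37 °C, 5% CO2. Laser-scanning cytometry (488 nm) gave GFP/RFP total intensity ratio.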

[15] = qHTS Assay for Lipid Storage Modulators (AID 1519; calls by dose curve); details: Drosophila S3 cells, BODIPY lipid droplet/cell ratio, laser cytometry, cells loaded with oleic acid
How it was run: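 Cells seeded at 5,000 per well were treated with compounds over a concentration series and loaded with oleic acid (400 uM, as added). Lipid droplet fluorescence (488 nm excitation, 500-530 nm channel) was read by laser-scanning cytometry and normalized to 20 uM Triacsin C.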

[16] = biological target: DNA repair nuclease/redox regulator APEX1 (Homo sapiens) (UniProt P27695); assay: qHTS Validation Assay for Inhibitors of the Human Apurinic/apyrimidinic Endonuclease 1 (APE1) (AID 1705;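 further: TAMRA fluorescence gain over two minutes as APE1 cuts a quenched THF abasic duplex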)
Sequence of DNA repair nuclease/redox regulator APEX1 (Homo sapiens) (P27695 whole entry, looked up): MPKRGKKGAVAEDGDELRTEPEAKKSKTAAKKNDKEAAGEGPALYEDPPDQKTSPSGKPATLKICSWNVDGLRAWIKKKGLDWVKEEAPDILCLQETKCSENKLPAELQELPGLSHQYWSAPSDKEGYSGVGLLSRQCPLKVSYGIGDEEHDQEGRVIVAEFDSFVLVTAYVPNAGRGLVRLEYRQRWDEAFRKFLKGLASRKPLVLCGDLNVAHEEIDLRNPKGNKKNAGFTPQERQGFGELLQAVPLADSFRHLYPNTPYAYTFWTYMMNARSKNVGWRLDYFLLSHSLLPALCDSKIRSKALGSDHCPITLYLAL
How it was run: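 Human APE1 was preincubated with compound for 15 min at room temperature, then 50 nM (final) THF-abasic double-stranded DNA substrate bearing 5'-TAMRA and 3'-BHQ-2 was added. Incision-driven fluorescence rise (ex 525/em 598 nm) was read kinetically.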

[17] = Counterscreen for APE1 Inhibitors: Fluorescent Dye Displacement Validation Assay (AID 1707)
How it was run: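 Thiazole Orange (250 nM) bound to 50 nM TAMRA-labelled dsDNA with tetrahydrofuran abasic site; displacement by DNA-binding compounds lowers fluorescence. Buffer 50 mM Tris-HCl pH 7.5, 50 mM NaCl, 2 mM MgCl2, 0.01% Tween-20; endpoint read at 480/540 nm.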

[18] = biological target: Endonuclease 4 (Escherichia coli (strain K12)) (UniProt P0A6C1); assay: Counterscreen for APE1 Inhibitors: qHTS Validation Assay for Inhibitors of Endonuclease IV (AID 1708)
How it was run: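 2 nM enzyme was preincubated with compounds for 15 min at room temperature in 50 mM Tris-HCl pH 7.5, 50 mM NaCl, 2 mM MgCl2, 1 mM DTT, 0.01% Tween-20. 50 nM THF-abasic TAMRA/BHQ-2 duplex substrate started the reaction.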

Structure (SMILES): Cc1cccc(C)c1NC(=O)C[N+](C)(C)C
- activity change, negative = inhibition [1]: 0.892% (inactive)
- Potency [2]: inactive
- activity change, negative = inhibition [3]: 11.6% (inactive)
- activity, negative = inhibition [4]: 8.11% (inactive)
- Potency [5]: > 46 µM (inactive)
- Potency [6]: > 46 µM (inactive)
- Potency [7]: inactive
- Potency [8]: inactive
- outcome [9]: inactive
- Potency [10]: inactive
- outcome [11]: inactive
- outcome [12]: inactive
- outcome [13]: inactive
- outcome [14]: inactive
- activity change, negative = inhibition ([15]; at 57.5 µM (top of the series)): -1.34% (inactive)
- max response ([15]; measured here: cell count channel max response): -10.6%
- max response ([15]; measured here: lipid channel max response): -11.6%
- Potency [16]: inactive
- Potency [17]: inactive
- Potency [18]: inactive
